Assay outcomes (PubChem BioAssay)
HTT ATP protect: protects HTT-Q103 PC12 cells, measured by ATP; PC12 HTT-Q103 induced, cytoprotection, ATP luminescence, 40 h; Potency, µM (highest dose often 56.4 µM), for inactives: cytoprotection (ATP increase), actives largely listed as activators; hit rate 0.14% among 230,000; also: % of control where 0% means no effect; nearly all actives have a fitted effect of over 45% in size
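Compounds added alongside 100 nM tebufenozide, which induces toxic Q103 huntingtin exon 1-GFP in stable PC12 cells; surviving cells quantified by luminescent ATP measurement. Medium: phenol red-free DMEM, 5% equine and 5% calf serum.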
HTT aggregate: inhibitors of mutant huntingtin aggregate formation in PC12 cells | Potency, µM (titrated, usually from 46.1 µM), inactives show at the highest dose activity change, negative = inhibition, usual class: inhibitors | hit rate 1.1% among 220,000 | PC12 HttQ103-GFP aggregates, Acumen cytometry, 40 h; also: % is scaled to controls: 0 for no effect and ±100 for the full control effect; nearly all actives have a fitted effect of over 60% in size
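Aggregates are detected as GFP objects 1–25 µm with signal 6 STDEV over background in lysates of induced PC12 cells. These carry Huntingtin exon 1 with 103 glutamines fused to GFP under an ecdysone promoter; compounds titrated.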
ALDH1A1 block: blocks purified human ALDH1A1 activity. P00352. Purified ALDH1A1, NADH fluorescence, propionaldehyde substrate. Potency, µM (highest dose often 75.3 µM), for inactives: top-dose activity, negative = inhibition, hits mostly inhibitors. hit rate 7.3% among 220,000. AID 1030; active = well fitted inhibition curve with a large enough effect, not every such curve was filed as active; inconclusive = small, poorly fitted or top-dose-only effect, or another doubt; inactive = no such curve, though single readings can be large or run the other way;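 also: plate controls were no enzyme wells and a reference inhibitor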
HPGD inh: blocks human HPGD enzyme activity; purified HPGD, NADH fluorescence kinetic, PGE2 substrate; Potency, µM, inactives show top-dose activity change, negative = inhibition, most hits filed as inhibitors; hit rate 4.3% among 150,000; AID 894; active = well fitted inhibition curve with a large enough effect, not every such curve was filed as active; inconclusive = small, poorly fitted or top-dose-only effect, or another doubt; inactive = no such curve, though single readings can be large or run the other way; also: % is scaled to controls: 0 for no effect and ±100 for the full control effect
Target sequence (P15428 whole entry, looked up): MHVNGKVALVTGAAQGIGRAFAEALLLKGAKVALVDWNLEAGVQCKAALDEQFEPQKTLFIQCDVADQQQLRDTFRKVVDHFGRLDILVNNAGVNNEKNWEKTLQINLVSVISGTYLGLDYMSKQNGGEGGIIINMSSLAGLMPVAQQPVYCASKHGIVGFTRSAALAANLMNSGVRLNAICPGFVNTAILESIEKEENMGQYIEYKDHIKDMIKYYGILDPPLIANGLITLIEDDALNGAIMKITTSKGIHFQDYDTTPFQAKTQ
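NADH formation kinetics: reaction with 30 uM PGE2 and 1 mM NAD+ (final), 20 nM enzyme, Tris-HCl pH 8 with Tween 20, after 15 min compound preincubation at room temperature. Fluorescence change, last versus first of five reads.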
LMNA splice mod: LMNA splicing modulation; HeLa LMNA splicing GFP/RFP minigene ratio, 48 h; Potency, µM (top dose mostly 46.1 µM), without a hit: top-dose ratio change, negative = inhibition, most hits filed as inhibitors; hit rate 0.01% among 200,000; active = well fitted inhibition curve with a large enough effect in the signal ratio, with a control signal flat, not every such curve was filed as active; inconclusive = small, poorly fitted or top-dose-only effect, or effect the other way, or a change in a side signal; the % refers to the signal ratio; also: % is scaled to controls: 0 for no effect and ±100 for the full control effect
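S3 HeLa stable clones carrying a lamin A-EGFP splicing minigene plus DsRed2 were seeded at 600 cells/well in Opti-MEM with 2% FBS, pin-dosed and incubated 48 h at 37°C. Acumen cytometry (488 nm) gave the GFP/RFP total-intensity ratio.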
Numbers without * were called inactive; ? = inconclusive; . = no result given; ! = repeats disagree; [ ] = another dose, or the depositor's remark. Shown are actives, neighbours in structure and some others; about 8.8% of the full set was active somewhere. Unless noted, calls follow the shape of the dose curve; as a rule, active = well fitted curve in the direction sought with a large enough effect; inconclusive = small, poorly fitted or top-dose-only effect, or another doubt; inactive = no such curve, though single readings can be large; an effect the other way counts as inactive or inconclusive. Potency is read from the fitted curve at half-maximal effect.

SMILES | HTT ATP protect | HTT aggregate | ALDH1A1 block | HPGD inh | LMNA splice mod
CCCCC(=O)N1CCc2cc(OC)c(OC)cc2C1COc1ccc(OC)cc1 (stereo not given) | . | . | . | . | -5%[46 µM]
COc1cccc(Nc2nc(CN3CCOCC3)nc3sc4c(c23)CCCC4)c1 | -14%[10 µM] | 18% | -4% | -8% | -4%
CCN(C(=O)CCS(=O)(=O)c1ccc(Br)cc1)c1ccc2c(c1)OCO2 | 2% | 7% | 16µM* | -10% | -4%
NC(=S)n1[nH]c(-c2ccc([N+](=O)[O-])cc2)c(N=Nc2ccccc2[N+](=O)[O-])c1=O | 12%[10 µM] | 4% | ? | . | ?
CC(C)(C)CC(=O)NC(=S)Nc1ccccc1C(F)(F)F | -23% | -12% | -7% | 25µM* | 13%
O=C(NC1CC(=O)N(c2cccc(F)c2)C1)c1ccc(S(=O)(=O)N2CCCCC2)cc1 (stereo not given) | . | . | . | . | 4%[46 µM]
CCOC(=O)c1nnn(-c2nonc2N)c1CN1CCCCCC1 | 23% | 0%[9.22 µM] | 2.2µM* | -6% | -1%
Cc1ccccc1C(=O)NCCCc1ccccc1 | . | -2% | -8% | 14µM* | 5%
COc1ccc(CCNC(=O)C2CCN(C(=O)c3cccs3)CC2)cc1 | -24% | -27% | 0.4µM* | . | ?
N#CC(=C(/N)Sc1ccccc1N)/C(C#N)=C(/N)Sc1ccccc1N | -40%[1.9 µM] | . | . | 28µM* | .
CCc1ccc(N2C(=O)CC(Cn3nc(C)cc3C)C2=O)cc1 (stereo not given) | -3%[10 µM] | -16%[9.22 µM] | 5% | . | .
Cc1c(NC(=S)NC(=O)c2sc3ccccc3c2Cl)cccc1C(=O)O | -89% | ? | 25µM* | . | -17%[46 µM]
COc1ccc(CCNC2=C(Cl)C(=O)N(CCc3ccccc3)C2=O)cc1OC | -8% | -22% | ? | -20% | -13%
Cc1ccc(Cn2cnc3c(cnn3-c3ccc(F)cc3)c2=O)cc1 | -15% | -8% | 6% | . | .
C=CCNC(=O)CSc1ccc(Cl)cc1 | -7%[0.074 µM] | 5% | 14% | -15% | 3%
O=C(c1ccccc1)N1CCN(c2ccc([N+](=O)[O-])c(NCc3cccnc3)c2)CC1 | 22%[10 µM] | 4% | 11µM* | -10% | 0%
CSCCC(NS(=O)(=O)c1ccc2c(c1)oc(=O)n2C)C(=O)N1CCN(c2cccc(Cl)c2)CC1 (stereo not given) | . | . | . | . | 1%[46 µM]
COc1ccc(Nc2nc(Cl)c(C=O)s2)cc1 | 1%[10 µM] | -11% | -11% | . | ?
COc1ccc(CCn2c(=O)[nH]c3cc(C(=O)NCCc4ccccc4)ccc3c2=O)cc1OC | -12% | 20% | 14% | 0% | 5%
Cc1nnc2sc(-c3ccccn3)nn12 | -7%[0.074 µM] | 10% | 8% | -2% | 2%
Cc1ccc(-c2nn(-c3ccccc3)cc2/C=C2\SC(=S)N(CC(=O)O)C2=O)cc1 | 25%[10 µM] | 24%[9.22 µM] | . | . | .
COc1cc2c(C(=O)N3CCN(Cc4ccc5c(c4)OCO5)CC3)cn(C)c(=O)c2cc1OC | 2%[10 µM] | -3% | 2.5µM* | -13% | -2%
COc1ccc(C)cc1NC(=O)C(Cc1ccccc1)NS(=O)(=O)c1cccs1 (stereo not given) | . | . | . | . | -16%[46 µM]
CC(C)OC(=O)c1cccc(C(=O)OCc2ccco2)n1 | -26% | 31% | 8.9µM* | -7% | ?
CN(NC1OC(=O)c2ccccc21)c1ccc(Cl)cc1[N+](=O)[O-] (stereo not given) | 5%[10 µM] | -1%[9.22 µM] | . | . | .
SMILES | HTT ATP protect | HTT aggregate | ALDH1A1 block | HPGD inh | LMNA splice mod
CCOC(=O)c1c(C)[nH]c(C)c1S(=O)(=O)N1CCCC(C(=O)Nc2ccc(OC)c(OC)c2)C1 (stereo not given) | . | . | . | . | 15%[46 µM]
CC(NC(=O)c1ccc(CS(=O)(=O)c2ccc(Cl)cc2)o1)c1ccc2c(c1)OCCO2 (stereo not given) | 1% | -4%[9.22 µM] | ? | -9% | ?
O=C(CSc1nc2ccsc2c(=O)n1Cc1ccc(C(=O)O)cc1)NCc1ccco1 | . | 4% | 6% | 20µM* | 0%
CC1(C)CC(=O)C(C(C#Cc2ccccc2)C2=C(O)CC(C)(C)CC2=O)=C(O)C1 | -19% | 15% | 6.3µM* | 7.9µM* | 3%
CC(=O)[C@@H]1[C@@H]2C(=O)N(c3ccc(F)c(Cl)c3)C(=O)[C@@H]2C2c3ccccc3C=CN21 (stereo not given in full) | -19%[0.074 µM] | 6% | 25µM* | 22µM* | -6%
Cc1cc(NC(=O)c2cnn3c(C(F)F)cc(-c4ccccc4)nc23)no1 | -14% | -4% | ? | -11% | 0%
C=CC(=O)CC | 5% | . | 2µM* | -2% | .
CC(=O)c1cccc(NS(=O)(=O)c2ccc(N/C=C\C(=O)c3ccc(F)cc3)cc2)c1 | -61% | 10µM* | -15% | -20% | 2%
CC1=C(C(=O)Nc2ccc(C)cc2C)C(c2ccc(O)cc2)n2nc(SCC(=O)c3ccc(C)cc3)nc2N1 (stereo not given) | . | . | . | . | -4%[46 µM]
CC1CCc2c(sc3nc(CN4CCOCC4)nc(N4CCc5ccccc5C4)c23)C1 (stereo not given) | -2%[1.9 µM] | 14% | ? | -3% | -5%
O=C(c1ccco1)N(CCC(c1ccccc1)c1ccco1)Cc1ccc(F)cc1 (stereo not given) | -75% | -33% | 14µM* | -9% | ?
CCOC(=O)C1CCN(C(C)=C2C(=O)c3ccccc3C2=O)CC1 | 3% | -1% | 18µM* | -13% | -7%
CCOC(=O)c1noc2ncnc(N3CCN(c4cccc(C(F)(F)F)c4)CC3)c12 | . | . | . | . | -13%[46 µM]
COc1ccc(NC(=S)N(Cc2ccc(N(C)C)cc2)Cc2ccco2)cc1 | 10%[10 µM] | 16% | 11µM* | -25% | ?
CCNc1ccc(S(=O)(=O)N(C)C)cc1NCC(=O)Nc1ccccc1F | 9%[10 µM] | -12% | 20µM* | 0% | -9%
CCOc1ccc(NC(=S)NNc2ccnc3cc(Cl)ccc23)cc1 | -9% | -8% | 3.2µM* | . | ?
C#CCCCC(=O)Nc1ccccc1 | 10% | . | -3% | -6% | .
Cc1ccc(NC(=O)Cn2cnc3c(oc4ccccc43)c2=O)cc1Cl | . | . | . | . | 2%[46 µM]
CC(C)NC(=O)N1CC[C@@]2(CCCN(C(=O)c3csnn3)C2)C1 | ? | . | -4% | -5% | .
Cn1c(N2CCN(C(=O)NCc3ccccc3)CC2)nc2ccccc21 | -4%[10 µM] | 2% | 4µM* | -8% | 12%
CSCCC(NC(=O)c1ccc(C)o1)C(=O)O (stereo not given) | -14%[10 µM] | -2% | 16µM* | -11% | 11%
